# Only some compounds are listed: those with a hit (about 1.3% of all), similar ones and a draw of the others.
# MEX-5 binding: C. elegans MEX-5 TCR-2 RNA binding activity; MEX-5/FITC-TCR2 RNA binding, fluorescence polarization; hits give low values; activity score (negative = inhibition of binding), % at 10 µM; AID 1832; Q9XUB2; 300,000 compounds, 0.38% hits;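 active = inhibition past about -25% in most replicates, and total fluorescence under double the plate's negative control median, limit read from the data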
# MCL1-BIM inh: disrupts human MCL1 binding to BIM-BH3 peptide; Q07820; GST-MCL1 / FITC-Bim-BH3 fluorescence polarization; inhibition, % at 10.9 µM; 320,000 compounds, 0.68% hits; AID 2057;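 active = inhibition above the mean inhibition of all tested compounds plus 3 SD, set per campaign, cut at about 40% in these data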;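 note: higher means more loss of mP so more displacement of Bim peptide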
# Target sequence (Q07820 whole entry, looked up): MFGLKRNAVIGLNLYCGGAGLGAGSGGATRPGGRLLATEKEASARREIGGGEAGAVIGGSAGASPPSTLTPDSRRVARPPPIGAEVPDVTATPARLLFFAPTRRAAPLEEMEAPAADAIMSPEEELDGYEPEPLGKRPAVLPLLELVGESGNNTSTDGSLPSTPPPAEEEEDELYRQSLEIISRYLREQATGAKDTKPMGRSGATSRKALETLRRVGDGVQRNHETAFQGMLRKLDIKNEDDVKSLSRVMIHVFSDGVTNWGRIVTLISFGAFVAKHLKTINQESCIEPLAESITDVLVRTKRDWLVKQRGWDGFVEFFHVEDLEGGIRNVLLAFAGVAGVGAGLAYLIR
# GLD-1 TGE inh: GLD-1-TGE RNA interaction inhibition (C. elegans); AID 2280; purified GLD-1 + fluorescein TGE RNA, fluorescence polarization; 320,000 compounds, 0.44% hits; inhibition, % at 5.96 µM; Q17339;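 active = percent inhibition above a per-plate cutoff, the plate mean of test compounds plus 3 SD, cut at about 30% in these data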
# EBV gp42 inh: blocks Epstein-Barr virus glycoprotein 42 binding; Fluorescence polarization binding assay, mP read-out; inhibition, % (tested at 21.74 µM); 220,000 compounds, 0.42% hits; AID 1085; in the data active = inhibition above about 50%
# Bcl-xL primary: inhibitors of human Bcl-xL. GST-Bcl-xL / FITC-Bim BH3 peptide fluorescence polarization. inhibition, % at 10.9 µM. AID 2129. Q07817. 320,000 compounds, 0.7% hits;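 active = inhibition above the mean of all tested compounds plus 3 SD, cutoff set per campaign, cut at about 30% in these data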;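 note: inhibitors lower millipolarization by displacing the labeled peptide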
# Target sequence (Q07817 whole entry, looked up): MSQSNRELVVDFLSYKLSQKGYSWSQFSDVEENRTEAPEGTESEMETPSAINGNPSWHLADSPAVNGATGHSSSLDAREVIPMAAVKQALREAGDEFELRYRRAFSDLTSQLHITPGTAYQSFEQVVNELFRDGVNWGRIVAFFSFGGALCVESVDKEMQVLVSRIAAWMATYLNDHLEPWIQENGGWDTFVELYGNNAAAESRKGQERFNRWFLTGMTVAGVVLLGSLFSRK
# Hits are given with their value; 0 = inactive; ? = inconclusive; - = no result shown.
SMILES,MEX-5 binding,MCL1-BIM inh,GLD-1 TGE inh,EBV gp42 inh,Bcl-xL primary
Cc1ccc(/C=N/Nc2ncnc3nc[nH]c23)cc1,-26,0,0,0,0
Fc1cccc(CSc2nc3ccncc3[nH]2)c1,0,0,0,0,0
CCOC(=O)/C=c1\s/c(=C\c2ccc3cc(OC)ccc3c2)c(=O)n1CC(=O)NCc1ccc2c(c1)OCO2,-31,0,0,0,0
C/C(=N\N1CCN(C2c3ccccc3-c3ccccc32)CC1)c1ccncc1,0,0,0,117,0
COc1ccccc1NC(=O)c1ccc(N)cc1,0,0,0,0,0
CCN1CCc2c(C#N)c(N3CCOCC3)nc(NCCO)c2C1,0,0,0,0,44
Clc1ccc(CN(Cc2ccc(Cl)cc2)c2nn[nH]n2)cc1,0,0,0,0,0
CC(=O)N1c2ccc(S(=O)(=O)N3CCCCC3)cc2CC1C(=O)NCc1ccc(N(C)C)cc1 (centres undefined),0,0,0,-,0
O=C(NCc1cccc(C(F)(F)F)c1)c1cccc2c1C(=O)c1ccc(N3CCC(Cc4ccccc4)CC3)cc1S2(=O)=O,-,-,128,-,-
COc1ccc(S(=O)(=O)NCC(=O)N(Cc2ccco2)C(C(=O)NC(C)(C)C)C(C)C)cc1 (centres undefined),0,0,0,-,0
CC(CC(=O)NCCc1ccc(Cl)cc1)S(=O)(=O)c1ccc2c(c1)NC(=O)CO2 (centres undefined),0,0,0,-,0
COc1ccccc1Nc1nc2cc(C)ccc2cc1C#N,0,0,0,0,0
CN1/C(=C\C=C(/C#N)C(=O)Nc2ccccc2F)C(C)(C)c2ccccc21,-39,0,0,0,0
N=C1CCCN1c1ccccc1O,0,0,0,0,0
O=C(NCCc1ccc(F)cc1)c1cccc2c1C(=O)c1ccc(N3CCC(Cc4ccccc4)CC3)cc1S2(=O)=O,-,-,145,-,-
Cc1ccc(-c2ccc(/C=N/N3C(=O)C4C5C=CC(CC5)C4C3=O)o2)c([N+](=O)[O-])c1 (centres undefined),0,0,0,0,0
C(=N\NC(=Nc1ccccc1)c1ccccn1)/c1ccccn1,-54,0,0,0,0
CCOC(=O)Cn1c2ccc(OC)cc2c2nc3ccccc3nc21,-101.8,0,0,63.9,0
CC1CCCCN1c1nnc(NC(=O)c2cc(-c3ccc(Br)cc3)on2)s1 (centres undefined),0,0,0,0,0
O=C(NCc1cc(C(F)(F)F)ccc1Cl)c1cccc2c1C(=O)c1ccc(N3CCCCC3)cc1S2(=O)=O,-,-,76,-,-
O=C(CCC(=O)N1CCN(c2ccccc2)CC1)Nc1nnc(C2CCCCC2)s1,0,0,0,0,0
O=C(CSc1nc2c(c(=O)[nH]1)CCC2)Nc1cccc(F)c1,0,0,0,-,0
O=C(Cn1nnc(-c2ccccc2F)n1)NCc1ccco1,0,0,0,0,0
CCC(Cc1ccccc1)NC(=O)C1CC1 (centres undefined),0,-,-,-,-
CC1CN(Cc2c(O)ccc3c2oc(=O)c2ccccc23)CC(C)O1 (centres undefined),-28.6,0,0,0,0
SMILES,MEX-5 binding,MCL1-BIM inh,GLD-1 TGE inh,EBV gp42 inh,Bcl-xL primary
CCCCCN1C=CC=C/C1=C\C=C(C#N)C#N,-37,0,0,0,0
O=C(O)CSc1cc(C(=O)c2ccccc2O)cn2c(=O)c3c4c(sc3nc12)CCCC4,0,-,-,69.0,-
CCOc1ccc2[nH]c(C)c(CN3CCOCC3)c(=O)c2c1,0,0,0,0,0
Cc1cc(C(C)(C)C)cc(C)c1COC(=O)c1cccnc1,0,0,0,-,0
COc1ccc2nc3ccccc3nc2c1NC(=O)c1ccc(Br)cc1,?,42,0,0,39
Cc1cc2n(n1)C(c1c[nH]c3ccccc13)Nc1ccccc1-2 (centres undefined),-32,0,0,0,0
COc1ccc2c(c1)c(=O)c(C(=O)c1ccc(C)cc1)cn2CC(=O)Nc1ccc(F)cc1,0,0,0,0,0
CSc1ccc(CNCC2CCCO2)cc1 (centres undefined),0,0,0,-,0
COc1ccccc1C(=O)NCCC(=O)OCC(=O)Nc1ccc(S(N)(=O)=O)cc1,-,0,0,-,0
CCn1c(C)cc(=S)c2ccccc21,-52,0,0,0,0
CC1CC(C)CN(C(=O)CN(C)S(=O)(=O)c2ccc3c(c2)c(=O)n(C)c(=O)n3C)C1 (centres undefined),0,0,0,-,0
CC(C)COc1ccc(C(=O)NC(CC(C)C)C(=O)O)cc1 (centres undefined),0,0,0,144,0
CC(=O)[C@@H]1[C@@H]2C(=O)N(c3ccc(F)c(Cl)c3)C(=O)[C@@H]2C2c3ccccc3C=CN21 (some centres undefined),0,0,0,0,36.0
COc1cc2c(=O)n(CCC(=O)NCC3CCCO3)c(=O)n(CC(=O)Nc3ccc(F)cc3)c2cc1OC (centres undefined),0,0,0,-,0
Cc1nc2c3ccccc3nc(NNC(=O)CCC(=O)N3CCCC(C)C3)n2n1 (centres undefined),-27.0,0,0,-,0
COc1ccc(N2CCN(CCNC(=O)CCC(=O)NNc3nc4ccccc4c4nc(C)nn34)CC2)cc1,0,0,0,-,0
CCN(CC)c1ccc(/C=N/NC(=O)c2cccc(S(=O)(=O)Nc3ccccc3OC)c2)c(O)c1,-31,0,0,0,0
O=C(O)CCC1c2cc3c4cc2OC2Oc5cc6c(cc51)C(CCC(=O)O)c1cc5c7cc1OC(O6)c1cc6cc(c1)Oc1cc(cc(C(=O)O)c1)Oc1cc8cc(c1)C(Oc1cc(c(cc1C5CCC(=O)O)C3CCC(=O)O)OC(O4)c1cc(cc(c1)Oc1cc(cc(C(=O)O)c1)O8)Oc1cc(cc(C(=O)O)c1)Oc1cc(cc2c1)Oc1cc(cc(C(=O)O)c1)O6)O7 (centres undefined),-100,42,97,-,0
CC1=CC(=C(C#N)c2nc3ccccc3s2)C=C(C)N1CC1CCCO1 (centres undefined),-36,0,0,155,0
CC1CN(C(=O)COC(=O)Cc2c(F)cccc2Cl)CC(C)O1 (centres undefined),-,0,0,-,0
Cn1nc(C(=O)OCC(=O)Nc2ccc(C(N)=O)cc2)c2ccccc2c1=O,-,-,0,-,-
Cc1sc2ncn(CC(=O)NCc3ccco3)c(=O)c2c1-c1ccc(F)cc1,0,0,0,0,0
CC(C)COC(=O)/C(C#N)=C/c1c[nH]c2ccccc12,0,0,0,0,0
COc1ccc(/C=C2/N=C(c3cccs3)OC2=O)cc1OC(C)C,-53,0,0,107,0
S=c1[nH]c2cc(-c3ccccc3)ccc2o1,0,0,0,0,0
SMILES,MEX-5 binding,MCL1-BIM inh,GLD-1 TGE inh,EBV gp42 inh,Bcl-xL primary
CC(=O)C(=Nc1ccccc1Cl)NNc1ccc(Cl)cc1,0,0,0,0,31
CCN1/C(=C2/SC(=S)N(NC(C)=O)C2=O)Sc2ccccc21,-46.3,-,-,-,-
Oc1cc(O)c2c(c1)O[C@H](c1ccc(O)c(O)c1)[C@H](O)C2,0,0,0,-,0
COc1ccccc1Nc1nc2ccc(C)cc2cc1C#N,0,0,0,57,0
Cc1ccc(S(=O)(=O)CCC(=O)OCn2nnc3ccccc3c2=O)cc1,0,0,0,0,0
O=S(=O)(Nc1ccccn1)c1cc(Cl)ccc1Cl,0,0,0,-,0
NC(=Nc1ccc(N)cc1)C(N)=Nc1ccc(N)cc1,-29.7,0,0,0,0
